Sampled rows, rich in hits. Any-hit rate of the full collection: about 5.4%.
Granule exo inh: blocks lytic granule exocytosis; TALL-104 LAMP-1 surface exposure, flow cytometry; cells stimulated with thapsigargin and PMA; inhibition, % at 10 µM; 0.66% of 360,000 active; AID 651702;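 active = inhibition above about 55%, limit read from the data; inconclusive = no clear call, values can overlap the other calls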
SMARCA2 act: increases SMARCA2 function in MMTV reporter cells. MG213 cells, MMTV-luciferase reporter, dexamethasone, overnight. 1% of 370,000 active. activation, % at 9.1 µM. AID 652017; in the data active = activation above about 7.8%;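 also: 0% = vehicle wells and 100% = reference activator wells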
ALR inh: human ALR oxidase inhibition via reduced H2O2. P55789. purified ALR, DTT oxidation, H2O2 HRP-luminol luminescence. inhibition, % (concentration not given with the values). 3.8% of 290,000 active. AID 485317;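 active = mean replicate inhibition above about 79%, with every replicate also reaching it, limit read from the data; inconclusive = only one of the two criteria met; inactive = mean below limit and not every replicate reaching it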
Target sequence (P55789 whole entry, looked up): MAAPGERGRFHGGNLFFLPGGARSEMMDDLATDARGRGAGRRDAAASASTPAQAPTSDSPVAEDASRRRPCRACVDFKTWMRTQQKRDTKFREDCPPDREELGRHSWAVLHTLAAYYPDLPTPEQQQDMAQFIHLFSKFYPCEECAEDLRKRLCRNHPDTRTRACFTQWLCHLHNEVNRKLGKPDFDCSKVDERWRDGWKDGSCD
beta cell repl: MIN6 beta-cell proliferation induction; MIN6 cells proliferation, ATPlite luminescence, 48 h; cells starved in 0.2% serum; 100% = growth in 10% serum; proliferation, % at 10 µM; 0.29% of 330,000 active;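 active = compounds whose signal lies at least 3.5 SD above the mean of all wells on their plate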;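 also: 0% = DMSO-treated cells in low-serum medium and 100% = 10% serum control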
GASC-1 inh: blocks human GASC-1 demethylase activity; GST-JMJD2C(1-420) H3K9me3 demethylation, DELFIA europium; 0.069% of 330,000 active; inhibition, % at 2.35 µM; Q9H3R0;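 active = more than half of a compound's replicate wells show inhibition beyond 50%, single wells judged on their own value; inconclusive = some, but no more than half, of replicates pass 50% inhibition; inactive = no replicate passes 50% inhibition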;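 also: signal counts dimethyl H3K9 product captured on neutravidin plate; 0% = median of DMSO wells and 100% = 0.3 times that DMSO median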
Target sequence (Q9H3R0 1-420 limits assumed): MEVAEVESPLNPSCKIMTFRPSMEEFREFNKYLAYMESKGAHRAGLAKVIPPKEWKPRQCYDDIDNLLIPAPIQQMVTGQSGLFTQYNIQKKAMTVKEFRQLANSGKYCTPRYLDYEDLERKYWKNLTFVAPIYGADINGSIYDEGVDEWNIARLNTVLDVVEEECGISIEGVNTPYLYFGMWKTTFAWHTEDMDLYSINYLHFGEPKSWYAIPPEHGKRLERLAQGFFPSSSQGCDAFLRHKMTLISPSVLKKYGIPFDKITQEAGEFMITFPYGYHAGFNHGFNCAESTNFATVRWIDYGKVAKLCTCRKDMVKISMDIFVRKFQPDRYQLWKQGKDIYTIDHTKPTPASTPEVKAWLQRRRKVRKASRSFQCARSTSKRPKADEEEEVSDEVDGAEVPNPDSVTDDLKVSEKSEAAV
M18AAP inhibitor: blocks P. falciparum M18 aspartyl aminopeptidase | recombinant PfM18AAP, H-Glu-NHMec fluorogenic cleavage | inhibition, % at 7.35 µM | 1.2% of 290,000 active;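 active = inhibition above the campaign mean inhibition over all tested compounds plus 3 SD, cut at about 28% in these data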;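 also: 0% = plate median of test compound wells and 100% = 2 mM ZnCl2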
Numbers without * were called inactive; i = inactive; ? = inconclusive; nt = no result given.

SMILES | Granule exo inh | SMARCA2 act | ALR inh | beta cell repl | GASC-1 inh | M18AAP inhibitor
CCOC(=O)NC1CCc2cc(OC)c(OC)c(OC)c2-c2ccc(OC)c(=O)cc21 (stereo not given) | -2 | 0 | nt | nt | nt | nt
COP(=O)(C(=O)Nc1ccccc1)C(CC(C)C)NC(=O)OCc1ccccc1 (stereo not given) | nt | 1 | nt | nt | nt | nt
N#CCC[C@H]1CC[C@]2(CCCN(Cc3ccccn3)C2)O1 | nt | -2 | nt | nt | nt | nt
CCOC(=O)c1cc(CC)sc1/N=C/C1C(=O)NC(=S)NC1=O | 0 | 2 | 97* | -3 | 14 | -6
CN(C)c1ccc(/C=C2/C(=N\O)C3CCN2CC3)cc1 | 12 | 4 | 99* | 2 | 1 | 9
CC(C)C(NC(=O)OCc1ccccc1)P(=O)(Oc1ccccc1)Oc1ccccc1 (stereo not given) | nt | -2 | nt | nt | nt | nt
Nc1cc(Cl)c2nonc2c1[N+](=O)[O-] | 16 | -11 | 97* | nt | -25 | 4
Nc1ccc2c(c1)Cc1ccccc1-2 | -6 | 6 | 99* | -2 | 0 | -7
C=CCn1c(O)c(/C=N/NC(=O)CCCC)c(=O)[nH]c1=S | -2 | -1 | 90* | 2 | 4 | -4
CN1OC[C@@H]2CN3C4(C[C@@H]21)c1ccccc1C3(c1ccccc1)c1ccccc14 | nt | -2 | nt | nt | nt | nt
O=C(NC1CCCCC1)Oc1cc2oc(=O)sc2cc1Cl | 26 | 1 | 92* | -4 | -5 | 31*
O=[As](O)(O)c1ccc(N=Nc2ccc(O)cc2)cc1 | -5 | -3 | 99* | nt | -3 | 7
Cc1ccsc1-c1nc(CSCC(=O)N2CCC3(CC2)OCCO3)c(C)o1 | 3 | -3 | 99* | 0 | -12 | 0
OC1CN2CCCC(O)C2C1O (stereo not given) | nt | 0 | nt | nt | nt | nt
N#CC1c2ccccc2-n2nncc2CN1C(=O)c1cccnc1 (stereo not given) | nt | -2 | nt | nt | nt | nt
COCCNC(=O)Cn1cc(/C=C2\C(=O)NC(=O)N(c3cccc(C)c3C)C2=O)c2ccccc21 | 53 | 1 | 92* | -5 | 4 | 18
CN1C(=O)C(=Cc2ccc(SC3CCCCC3)o2)C(=O)N(C)C1=O | 2 | 1 | 88* | 3 | 17 | 14
COc1cccc(N2C(=O)NC(=O)/C(=C/c3ccc4c(c3)Cc3ccccc3-4)C2=O)c1 | 13 | 3 | -171 | 0 | 46 | 2
O=C1CC(=O)N(c2cccc(Br)c2)C(=O)N1 | -10 | -3 | 25 | 1 | -43 | 8
CCN1/C(=C\C=C\C2=[N+](CC)c3ccccc3C2(C)C)C(C)(C)c2ccccc21 | 85* | nt | 88* | -6 | -13 | 5
C=CCn1c(O)c(C(C)=Nc2ccc(N(C)C)cc2)c(=O)[nH]c1=O | -1 | -2 | 5 | 3 | 1 | 30*
CN1C[C@H](CO)C=C2c3cccc4[nH]cc(c34)C[C@H]21 | 13 | 6 | 21 | -5 | 3 | 18
Nc1nonc1C(=O)N/N=C/c1ccc([N+](=O)[O-])o1 | ? | -2 | -21 | 0 | -6 | 16
CC(Cc1ccccc1)NC(N)=O (stereo not given) | -4 | -1 | -42 | 1 | 6 | -4
N#Cc1ccc(NC(=S)N2Cc3ccc(Br)cc3-n3nncc3C2)cc1 | nt | -5 | nt | nt | nt | nt
SMILES | Granule exo inh | SMARCA2 act | ALR inh | beta cell repl | GASC-1 inh | M18AAP inhibitor
Oc1ccccc1-[n+]1c(-c2ccccc2)cc(-c2ccccc2)c(O)c1-c1ccccc1 | 74* | 0 | nt | -8 | 6 | nt
Cc1[nH]c2ccccc2c1C1=CCNCC1 | -2 | -5 | 94* | -3 | ? | -6
O=C(NCCN1CCC2(CC1)C(=O)NCN2c1ccccc1)c1ccccc1C(F)(F)F | nt | -2 | nt | nt | nt | nt
C(#CCN1CCOCC1)COC/C=C/c1ccccc1 | -1 | 2 | -4 | 1 | 1 | 31*
C=CCn1c(O)c(C(CC)=Nc2ccc(NC(C)=O)cc2)c(=O)[nH]c1=O | 2 | -4 | 5 | 1 | -15 | 13
Cc1cc(C)cc(OCCOc2cccc(C=C3C(=O)NC(=O)NC3=O)c2)c1 | 44 | 0 | -2 | -3 | 68* | 9
O=C1C(Cl)=CC(=Nc2ccc(O)cc2)C=C1Cl | 0 | -1 | 99* | -8 | -6 | nt
O=C(NC(Cc1ccccc1)P(=O)(O)Oc1ccccc1)OCc1ccccc1 (stereo not given) | nt | 0 | nt | nt | nt | nt
c1cncc(-c2ccc3n2Cc2cnnn2-c2ccccc2-3)c1 | nt | -3 | nt | nt | nt | nt
C=CCn1c(O)c(C(C)=Nc2ccc(N(CC)CC)cc2)c(=O)[nH]c1=O | -8 | 1 | 7 | 0 | -5 | 29*
C=CCn1c(O)c(C(C)=Nc2cc(OC)ccc2OC)c(=O)[nH]c1=O | 2 | 0 | -21 | 0 | 4 | 6
CNC(C)Cc1ccccc1Sc1ccc(O)cc1 (stereo not given) | -3 | -1 | 99* | -5 | 8 | 9
CCOC(=O)c1c(/N=C/C2C(=O)NC(=O)NC2=O)sc2c1CCC2 | 8 | 0 | 16 | -1 | -28 | 17
COCCNC(=O)Cn1cc(/C=C2\C(=O)NC(=O)N(c3ccccc3F)C2=O)c2ccccc21 | 43 | 0 | -1 | 1 | 0 | 6
O=C(COC(=O)c1ccc(O)cc1)Nc1ccc(Cl)cc1C(=O)c1ccccc1 | 1 | 1 | 96* | -4 | 1 | 0
Cc1ccccc1-c1nc(CS(=O)CC(=O)N2CCC3(CC2)OCCO3)c(C)o1 (stereo not given) | 0 | 0 | 100* | 3 | 9 | 7
CN(C)c1ccc(NC(=O)CN2C(=O)CN=C(c3ccccc3)c3cc(Cl)ccc32)cc1 | 11 | 3 | 89* | -1 | -2 | 8
N#Cc1ccc2nc(-c3ccc(CN4CCC(n5c(=O)[nH]c6cc(Cl)ccc65)CC4)cc3)c(-c3ccccc3)nc2c1 | nt | 1 | nt | nt | nt | nt
C=CCn1c(O)c(C(CC)=Nc2ccc(N(CC)CC)cc2)c(=O)[nH]c1=O | 1 | -6 | 57 | -5 | -15 | 29*
O=C(O)C12C3CCCC1C32c1ccccc1 (stereo not given) | -13 | -4 | 99* | 0 | -11 | 4
Cc1cccc2nc(-c3ccccc3)c(-c3ccc(CN4CCC(n5c(=O)[nH]c6cc(Cl)ccc65)CC4)cc3)nc12 | nt | 0 | nt | nt | nt | nt
COc1cc(C=NNC(=S)Nc2ccc(S(=O)(=O)N3CCCCC3)cc2)cc(OC)c1OC | 0 | -6 | nt | nt | nt | nt
O=C1NC(=O)N(Cc2ccccc2)C(=O)/C1=C/C=C/c1ccco1 | ? | 1 | 98* | -7 | 58* | 21
O=c1[nH]cc(N(CCCl)CCCl)c(=O)[nH]1 | nt | -7 | nt | nt | nt | nt
CN(C)c1ccc(NC(=O)CN2C(=O)CN=C(c3ccccc3)c3ccccc32)cc1 | 1 | -1 | 99* | -6 | -13 | 4
CC(C)NC1(c2ccccc2)CCCCC1 | nt | 2 | nt | nt | nt | nt

Assay outcomes: PubChem, several laboratories
